TCR activator: activates T cell receptor signaling; 330,000 tested, under 10 active; Potency, µM (highest dose often 9.22 µM), usual class: activators; primary human leukocytes, anti-CD3, IL-2 HTRF, 48 h
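Compounds are tested in HTS on primary human leukocytes co-incubated with a-CD3 beads for 48 hr. IL-2 output is measured by time-resolved FRET.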
BRCA1 expr up: activators of BRCA1 expression; MCF7-BRCA1-FFLuc reporter, luminescence, 48 h; response scale: scaled: vehicle 0%, 10 µM genistein 100%; Potency, µM (top dose mostly 46.1 µM), most hits filed as activators; 380,000 compounds, 1.1% hits; AID 624202; also: nearly all actives have a fitted effect of over 80% in size
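MCF7-BRCA1-FFLuc, 2000 cells/well; 2 h attach, 37 °C/5% CO2; compound 48 h; luciferase substrate 15 min; luminescence end-point. Norm. to genistein 10 microM max activation and DMSO; concentration-response curves fitted.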
IL-2 act: activates IL-2 in a cell-based reporter assay | IL-2 activation reporter assay, cell-based qHTS; stimulated with anti-CD3/CD4/CD28 beads; in transgenic mouse T cells | activation, % (series mostly up to about 46 µM) | 360,000 compounds, 0.065% hits | AID 652025; in the data active = activation above about 50%; inconclusive = mostly about 30% to 49%
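Quantitative HTS in unstimulated transgenic mouse T cells, with memory T cells as non-tolerant control and PMA/ionomycin as tolerance-bypass control. Compound pretreatment lasted 60 minutes before 18 h bead stimulation; EGFP/DsRed fluorescence read.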
uPA surface inh: blocks generation of uPA at the cell surface; cell surface uPA generation assay, qHTS; Potency, µM (series often up to 38.3 µM), actives largely listed as inhibitors; 330,000 compounds, 0.31% hits; active = well fitted inhibition curve with a large enough effect; inconclusive = small, poorly fitted or top-dose-only effect; inactive = no such curve, though single readings can be large or run the other way; tested in mouse RAW 264.7 cells; also: nearly all actives have a fitted effect of over 55% in size
p53 reactivator: mutant p53 re-activation in reporter cells; H1299 p53-A138V BP100-luciferase reporter, luminescence, 24 h; Potency, µM (series often up to 92.2 µM), most hits filed as activators; 320,000 compounds, 0.063% hits; AID 504706; also: nearly all actives have a fitted effect of over 45% in size
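H1299 (p53-null), stable ts p53-A138V + BP100-Luc; 1000 cells/well, Opti-MEM/10% FBS; cpd 4 pt, 1:5; 24 h, 37 deg C, 5% CO2; detection reagent 10 min RT; luminescence.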
Hits are given with their value. The list is not random: actives were taken first. Their share in the collection is about 1.4%. Unless noted, calls follow the shape of the dose curve; as a rule, active = well fitted curve in the direction sought with a large enough effect; inconclusive = small, poorly fitted or top-dose-only effect, or another doubt; inactive = no such curve, though single readings can be large; an effect the other way counts as inactive or inconclusive.

What do the screens show for `Cc1ccc(C(=O)NCC(=O)N(C)Cc2cccc(F)c2)s1`?
TCR activator: inactive; BRCA1 expr up: inactive; IL-2 act: inactive; uPA surface inh: inactive; p53 reactivator: inactive

How did COc1ccc(NC(=O)c2cc(-c3cccs3)on2)cc1 do in these assays?
TCR activator: inactive; BRCA1 expr up: 4.5µM; IL-2 act: inactive; uPA surface inh: inactive; p53 reactivator: inconclusive

How did c1ccc2c(c1)-c1nc3ccccc3cc1C2N1CCCCC1 (centres undefined) do in these assays?
BRCA1 expr up: inactive; IL-2 act: inactive

What do the screens show for `Cc1cc(NC(=O)CSc2ccc(-c3nc4cc(C)c(C)cc4[nH]3)cn2)no1`?
TCR activator: inactive; BRCA1 expr up: inactive; IL-2 act: inactive; p53 reactivator: inconclusive

How did S=C(Nc1ccc(Br)cc1)Nc1ccc2c(c1)OCCO2 do in these assays?
TCR activator: inactive; BRCA1 expr up: 11.2µM; IL-2 act: inactive; uPA surface inh: inactive; p53 reactivator: inactive

Results for Nc1nonc1C(=O)N/N=C/c1ccc(Br)o1 ?
TCR activator: inactive; BRCA1 expr up: inactive; IL-2 act: inactive; uPA surface inh: inactive; p53 reactivator: inactive

What do the screens show for `CN(C)c1ccc(/C=C/C(=O)c2ccccc2O)cc1`?
TCR activator: inactive; BRCA1 expr up: 3.2µM; IL-2 act: inactive; uPA surface inh: inconclusive; p53 reactivator: inconclusive

How did Cc1ccc(/C=N/NC(=O)Nc2ccccc2)o1 do in these assays?
TCR activator: inactive; BRCA1 expr up: 12.6µM; IL-2 act: inactive; uPA surface inh: inactive; p53 reactivator: inconclusive

Results for CC(=O)c1ccc(OCc2cc(C(=O)N(C)Cc3cc(C)no3)no2)cc1 ?
TCR activator: inactive; BRCA1 expr up: inactive; IL-2 act: inactive; uPA surface inh: inactive; p53 reactivator: inactive

How did OC(c1ccc(F)cc1)c1nc(-c2cc3ccccc3o2)cs1 (centres undefined) do in these assays?
BRCA1 expr up: 1.78µM; IL-2 act: inactive

How did Cc1ccc(-c2nn(-c3ccccc3)cc2C(=O)Nc2ccc(C(=O)O)cc2)cc1 do in these assays?
TCR activator: inactive; BRCA1 expr up: 10µM; IL-2 act: inactive; uPA surface inh: inactive; p53 reactivator: inactive

What do the screens show for `Cc1ccc(C)c(N2C(=O)N(Cc3ccccc3C)c3ccccc3S2(=O)=O)c1`?
BRCA1 expr up: inactive

How did O=C(CSC1=NCCS1)N1CCN(c2ccccc2)CC1 do in these assays?
TCR activator: inactive; BRCA1 expr up: inactive; IL-2 act: inactive; uPA surface inh: inactive; p53 reactivator: 35µM

What do the screens show for `O=c1c(/C=C(\O)c2ccccc2)nc2ccccc2n1-c1ccccc1`?
TCR activator: inactive; BRCA1 expr up: inactive; IL-2 act: 88.8; uPA surface inh: inactive; p53 reactivator: inactive

Results for O=[N+]([O-])c1cccc(C=NN2CCCCCC2)c1 ?
TCR activator: inactive; BRCA1 expr up: 13µM; IL-2 act: inactive; uPA surface inh: inactive

How did Cc1cc(CN(C)C(=O)c2cc(COc3ccc(F)cc3Cl)on2)n[nH]1 do in these assays?
TCR activator: inactive; BRCA1 expr up: 7.9µM; IL-2 act: inactive; p53 reactivator: inactive

What do the screens show for `Cc1cccc(N2CCN(C(=O)c3cc4c(=O)[nH]c5ccc(C)cc5c4s3)CC2C)c1` (centres undefined)?
BRCA1 expr up: inactive

How did CC(C)Nc1ncnc2c1cnn2-c1ccc(Cl)cc1 do in these assays?
TCR activator: inactive; BRCA1 expr up: inactive; IL-2 act: inactive; uPA surface inh: 13µM; p53 reactivator: inactive

What do the screens show for `Cc1nc(-c2ccc(C(=O)Nc3ccccc3F)cc2)cs1`?
TCR activator: inactive; BRCA1 expr up: 10µM; IL-2 act: inactive; uPA surface inh: inactive; p53 reactivator: inactive

What do the screens show for `COc1ccc(/C=N/n2cnnc2SCCO)cc1OC`?
TCR activator: inactive; BRCA1 expr up: inactive; IL-2 act: inactive; uPA surface inh: inactive; p53 reactivator: inconclusive

Results for CC(C)(C)C(=O)N1CCc2cc(-c3csc(N)n3)ccc21 ?
TCR activator: inactive; BRCA1 expr up: inactive; IL-2 act: inactive; uPA surface inh: inactive; p53 reactivator: inactive

What do the screens show for `COc1cccc(NC(=O)N(Cc2c[nH]c3ccccc23)C2CCCCC2)c1`?
BRCA1 expr up: inactive

How did CN(C)C(=O)c1cc(C(=O)c2ccc(C(F)(F)F)cc2)c[nH]1 do in these assays?
TCR activator: inactive; BRCA1 expr up: 10µM; IL-2 act: inactive; uPA surface inh: inactive; p53 reactivator: inactive

Results for Brc1ccc(NC2=Nc3ccccc3CC2)cc1 ?
BRCA1 expr up: 8.91µM; IL-2 act: inactive; uPA surface inh: inactive; p53 reactivator: inconclusive

What do the screens show for `CCCN1CNc2c(c(=O)[nH]c(=S)n2CCc2cc(OC)ccc2OC)C1`?
BRCA1 expr up: inactive

Results for O=C(CSc1nnc(-c2ccc(Cl)cc2)o1)N1CCOCC1 ?
TCR activator: inactive; BRCA1 expr up: inconclusive; IL-2 act: inactive; uPA surface inh: inactive; p53 reactivator: inconclusive

What do the screens show for `CCCC(=O)Nc1nc2ccc(C(=O)OCC)cc2s1`?
TCR activator: inactive; BRCA1 expr up: inactive; IL-2 act: inactive; uPA surface inh: inactive; p53 reactivator: inactive

How did CCOc1ccc(NC(=S)NC(=O)c2ccco2)cc1 do in these assays?
TCR activator: inactive; BRCA1 expr up: 7.08µM; IL-2 act: inactive; uPA surface inh: inactive; p53 reactivator: inconclusive

What do the screens show for `O=C(c1cc(-c2ccc(Cl)c(Cl)c2)on1)N1CCOCC1`?
TCR activator: inactive; BRCA1 expr up: 1.26µM; IL-2 act: inactive; uPA surface inh: inactive; p53 reactivator: inactive

Results for CCOc1cccc(-c2nc3cc(C)ccc3o2)c1 ?
TCR activator: inactive; BRCA1 expr up: inactive; IL-2 act: inactive; uPA surface inh: inactive

What do the screens show for `Cc1ccc(CSc2ccc(-c3ccco3)nn2)cc1`?
TCR activator: inactive; BRCA1 expr up: 3.55µM; IL-2 act: inactive; uPA surface inh: inactive; p53 reactivator: inconclusive

How did CCC(=O)Nc1ccc(C(=O)Nc2cccc(C)n2)cc1 do in these assays?
TCR activator: inactive; BRCA1 expr up: 2.51µM; IL-2 act: inactive; uPA surface inh: inactive; p53 reactivator: inactive

What do the screens show for `COc1ccc(N/C=C2\CCc3ccccc3C2=O)cc1`?
TCR activator: inactive; BRCA1 expr up: inconclusive; IL-2 act: inactive; uPA surface inh: 1.3µM; p53 reactivator: inactive

How did Cc1oc(-c2nc3ccccc3n2C)cc1C(=O)c1ccccc1 do in these assays?
TCR activator: inactive; BRCA1 expr up: inconclusive; IL-2 act: inactive; uPA surface inh: inactive; p53 reactivator: 10µM

How did Cc1nc(NC(=O)c2ccccc2O)sc1C do in these assays?
TCR activator: inactive; BRCA1 expr up: inactive; IL-2 act: inactive; uPA surface inh: inactive; p53 reactivator: inactive

What do the screens show for `Nc1nc(SCc2ccccc2Cl)nc2nc3c(cc12)CCCC3`?
BRCA1 expr up: inactive; IL-2 act: inactive; uPA surface inh: inactive; p53 reactivator: inactive

What do the screens show for `Cc1ccc(-c2csc(NC(=O)c3cccc(N4C(=O)CCC4=O)c3)n2)o1`?
TCR activator: inactive; BRCA1 expr up: inactive; IL-2 act: inactive; uPA surface inh: 3.55µM; p53 reactivator: inactive

Assay outcomes (PubChem)
